According to PubChem BioAssay AID1159580 (chemical genetic matrix, 2015):
About 2,000 (36%) of roughly 5,500 compounds were called active. Roughly 18% stayed inconclusive and do not appear here. Cut-off read from the data, not from the text of the source: active = normalized growth mostly below about 0.91 (no sharp cut-off); inconclusive = no clear call, values can overlap the other calls; inactive = mostly above about 0.92. The list shows a part of the results.

Experiment: chemical genetic growth profiling, strain panel (AID 1159580);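 note: tested at 20 µM; growth read once vehicle control cultures reached saturation at 30 °C; 1 = growth at the plate median or of vehicle wells; lower values mean less growth of the strain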
Settings: S. cerevisiae deletion strains, growth OD

Measured: normalized growth

CC1=C(/C=C/C(C)=C/C=C/C(C)=C/C(=O)Nc2ccc(O)cc2)C(C)(C)CCC1
inactive: locus YAL013W, strain DEP1, hits give low values 0.99 | locus YAL040C, strain CLN3, hits give low values 1.09 | locus YCL061C, strain MRC1 (second series), hits give low values 0.995 | locus YDR150W, strain NUM1, hits give low values 1.01 | locus YDR363W, strain ESC2, hits give low values 0.968 | locus YER002W, strain NOP16, hits give low values 1.02 | locus YGR078C, strain PAC10, hits give low values 1.02 | locus YMR263W, strain SAP30, hits give low values 0.994 | locus YMR307W, strain GAS1, hits give low values 0.989 | locus YNL128W, strain TEP1, hits give low values 1.02 | locus YNL175C, strain NOP13, hits give low values 1.02 | locus YNL197C, strain WHI3, hits give low values 1.01 | locus YNL224C, strain SQS1, hits give low values 0.998 | locus YNL322C, strain KRE1, hits give low values 0.993 | locus YOR083W, strain WHI5 (second series), hits give low values 0.952
